From PubChem BioAssay (NCATS)
Values joined by “and” are separate entries in the source; they are usually repeats but may differ in a detail not shown here. Equal entries are not always repeated. Records with an inconclusive call do not appear. A call without a number means that no potency is given here. A number with no mark means an inactive call. Active and inactive are the calls of the source. The call rests on the fitted dose curve; in most records, active means well fitted inhibition curve with a large enough effect; inconclusive means small, poorly fitted or top-dose-only effect; inactive means flat fitted curve, though single readings scatter. Where a SMILES comes first, the peptide text is derived from it. [ ]: non-standard residue; d: D form. ξ: configuration not given here. ξPhe(βξ-Me) = CC(c1ccccc1)C(N)C(=O)O; GABA = NCCCC(=O)O

tested on: HaCat; experiment: Cytotoxic Profiling of Annotated Libraries Using Quantitative High-Throughput Screening (AID 1296008); conditions: Five cell lines viability, CellTiter-Glo ATP luminescence, 48-72 h; max response: stronger effect = lower value; further: nearly all actives have a fitted effect of over 60% in size
How it was run: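 Compounds were pin-transferred onto cells and incubated 48 or 72 hr at 37 degree Celsius, 95% humidity. CellTiter-Glo was added, plates sat 10 min at room temperature, then ATP-coupled luminescence was imaged as the viability read-out.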
Potency means the concentration at half of the fitted maximal effect.

SMILES	outcome	Potency	max response [%]
CC(C)C1=CCC(C)(O)C(OC2OC(CO)C(O)C(O)C2O)C1 (stereo not drawn)	inactive	–	–
CC(C)C1=CC2=CCC3[C@](C)(CCC[C@@]3(C)C(=O)O)C2CC1O (stereo partly drawn)	inactive	–	–
CCC1CC2C(C)=CC3CCCCC3C2(C)C2(OC(=O)C(C)(O)OC2=O)O1 (stereo not drawn)	inactive	–	–
COC(=O)C1C(c2ccc(O)cc2)C(C(=O)OC)C1c1ccc(O)cc1 (stereo not drawn)	inactive	–	–
COc1cc(N2CCC(N(C)C)CC2)ccc1Nc1ncc(Cl)c(Nc2ccccc2P(C)(C)=O)n1	–	1.84 µM (active) and 2.34 µM (active)	–
O=C(O)c1cc(O)c2cccc(O)c2c1O[C@@H]1O[C@H](CO)[C@@H](O)[C@H](O)[C@H]1O	–	–	2.74
C[C@]12CC[C@@H]3c4ccc(O[C@@H]5O[C@H](C(=O)O)[C@@H](O)[C@H](O)[C@H]5O)cc4CC[C@H]3[C@@H]1CCC2=O	inactive	–	–
O=C(O)CCc1cc2ccoc2cc1O[C@@H]1O[C@H](CO[C@@H]2OC[C@](O)(CO)[C@H]2O)[C@@H](O)[C@H](O)[C@H]1O	inactive	–	–
C[C@@H]1C[C@H](O)/C=C/[C@H](O)[C@@H](O)CC(=O)O1	–	–	3.57
CC(=O)c1c(O)cc2c(c1C)C(=O)CC(O)C2 (stereo not drawn)	–	–	1.58
CC1=CC(=O)C[C@H]2[C@@H]1CC[C@@H](C)[C@]21CO[C@H](c2ccoc2)C1=O	inactive	–	–
CC1(C)CCC[C@@]2(C)[C@H]1[C@H](O)C=C1COC(=O)[C@@]12O	inactive	–	–
CC1(C)CC2C(C1)C1(C)CCC13OC3(CO)C2O (stereo not drawn)	–	–	-6.47
CC[C@H]1OC(=O)[C@H](C)[C@@H](OC2C[C@@](C)(OC)[C@@H](O)[C@H](C)O2)[C@H](C)[C@@H](OC2O[C@H](C)C[C@H](NC)[C@H]2O)[C@](C)(O)C[C@@H](C)CN(C)[C@H](C)[C@@H](O)[C@]1(C)O (stereo partly drawn)	inactive	–	–
CC(=O)O[C@H]1[C@H](C)[C@@H](O)[C@H]2[C@@H]1C=C(C(=O)O)[C@H]1C[C@@H]3[C@H]([C@H]21)[C@H]1C(=O)O[C@@H]2CC[C@@]3(C)O[C@]1(O)[C@@H]2C	inactive	–	–
Cn1ccnc1CCOC(c1cc2nccc(C(=O)O)c2[nH]1)c1ccccc1Cl (stereo not drawn)	inactive	–	–
COc1cc([C@@H]2Oc3c(OC)cc(CCCO)cc3[C@@H]2CO[C@@H]2O[C@H](CO)[C@@H](O)[C@H](O)[C@H]2O)ccc1O	–	–	-11.2
Cc1cc(O)cc(Oc2cc(C)c(C(=O)O)c(O)c2)c1	inactive	–	–
CC(c1c[nH]c2ccccc12)C(O)C(=O)O (stereo not drawn)	–	–	-10.2

SMILES	outcome	Potency	max response [%]
CC(C)CC1NC(=O)C(C(C)c2ccccc2)NC(=O)C(C(C)C)NC(=O)C(C)NC(=O)CCCNC(=O)C(Cc2c[nH]c3ccccc23)NC(=O)C(C)NC1=O (stereo not drawn) (cyclo([GABA]AV[ξPhe(βξ-Me)]LAW); configuration not given here)	inactive	–	–
COc1cc(/C=C/C(=O)OC(C)(C)C(OC2OC(CO)C(O)C(O)C2O)C(=O)OCc2ccc(OC3OC(CO)C(O)C(O)C3O)cc2)ccc1O (stereo not drawn)	–	–	3.1
CC(NC(=O)CC(=O)O)c1nc2ccccc2c(=O)[nH]1 (stereo not drawn)	inactive	–	–
CO[C@@H](Cc1ccc(OCCc2nc(-c3ccccc3)oc2C)c2ccsc12)C(=O)O	inactive	–	–
NCCOCCOCCNC(=O)Cc1ccc(Nc2nc(NCc3ccc(F)cc3)nc(NCC3CCCCC3)n2)cc1	inactive	–	–
C/C(=C\CCC(C(=O)O)C1CCC2(C)C3=C(CCC12C)C1(C)CCC(=O)C(C)(C)C1CC3)C(=O)O (stereo not drawn)	–	–	0.998
CC1(C)CC[C@]2(C(=O)O)CC[C@]3(C)C(=CCC4[C@@]5(C)C[C@H](O)[C@H](O[C@@H]6OC[C@H](O)[C@H](O)[C@H]6O)[C@@](C)(CO)C5CC[C@]43C)[C@@H]2C1 (stereo partly drawn)	inactive	–	–
O=C(O[C@@H]1O[C@H](CO)[C@@H](O)[C@H](O)[C@H]1O)c1c(O)cc(O)cc1/C=C/c1ccccc1	inactive	–	–
O=C1Nc2ccc(O)cc2O[C@H]1O[C@@H]1O[C@H](CO)[C@@H](O)[C@H](O)[C@H]1O	inactive	–	–
CC(/C=C/C1(O)C(C)CC(O)CC1(C)C)OC1OC(CO)C(O)C(O)C1O (stereo not drawn)	–	–	-9.66
O=C(/C=C/c1ccc(O)cc1)O[C@H]1[C@@H]2C=CO[C@@H](O[C@@H]3O[C@H](CO)[C@@H](O)[C@H](O)[C@H]3O)[C@@H]2[C@@]2(CO)O[C@@H]12	–	–	1.73
OC[C@H]1O[C@@H](Oc2cc(O)cc(-c3cc4ccc(O)cc4o3)c2)[C@H](O)[C@@H](O)[C@@H]1O	–	–	-4.29
CC(=O)O[C@H]1CC[C@@]2(CI)C(=CC[C@@H]3[C@@H]2CC[C@]2(C)[C@@H]([C@H](C)CCCC(C)C)CC[C@@H]32)C1	–	–	4.89
CC1OC(OC2C(O)C(C(=O)O)OC(OC3CCC4(C)C(CCC5(C)C4C=CC4=C6CC(C)(C)CC(O)C6(C)CCC45C)C3(C)C)C2OC2OCC(O)C(O)C2O)C(O)C(O)C1O (stereo not drawn)	inactive	–	–
C=C(C(=O)O)C1CCC(C)C2CCC(=O)OC2(C)C1 (stereo not drawn)	inactive	–	–
O=C(O)C[C@@H](NC(=O)c1cc(-c2ccc(-c3ccncc3)cc2)cs1)c1ccccc1	inactive	–	–
CN1C(=O)N[C@@H](Cc2c[nH]c3c(Cl)cccc23)C1=O	–	–	-0.267
COC(=O)C1=COC(O[C@@H]2O[C@H](CO)[C@@H](O)[C@H](O)[C@H]2O)/C(=C\COC(=O)c2ccc(OC3OC(CO)C(O)C(O)C3O)c(OC)c2)C1CC(=O)OCCc1ccc(O)cc1 (stereo partly drawn)	inactive	–	–
COc1ccccc1CC(C(=O)O)N(C)C(=O)c1ccccc1 (stereo not drawn)	–	–	1.79
